Here are results for 94 compounds from PubChem BioAssay AID2314 (National Center for Advancing Translational Sciences (NCATS), 2010).

Out of some 300,000 compounds screened, about 37,000 (12%) were called active. Cut-off read from the data, not from the text of the source: active = max response mostly above about 13% (no sharp cut-off); inactive = mostly below about 14%. Shown is part of a subset that was picked to be rich in actives.

A short description of this test: Cycloheximide Counterscreen for Small Molecule Inhibitors of Shiga Toxin. Note: read at 38.3 µM for the half of the compounds with a filed dose; 0% is about no effect. As to conditions: cell reporter, cycloheximide protein synthesis inhibition counterscreen; active compounds read high. In general terms: Counterscreens check selectivity or assay interference.
For the compound `CCO[C@H]1OC(C(=O)N2CCN(Cc3ccccc3)CC2)=C[C@@H](c2cn(C(C)=O)c3ccccc23)[C@@H]1CCCO`, the max response was -1.61% (inactive).

As for `C=CCN(CC=C)S(=O)(=O)c1ccc(C(=O)Nc2nc3c(s2)CCc2ccccc2-3)cc1`, the max response was -6.15% (inactive).

Regarding `O=C(Nc1ccc(Cl)cn1)c1cnn2cccnc12`, the max response was 58.9% (active).

Turning to `COc1ccc(S(=O)(=O)Nc2ccccc2C(=O)N2CCCC2)cc1C`, the max response was -0.906% (inactive).

For the compound `Cc1ccc(N(CC(=O)Nc2cccc(N(C)S(C)(=O)=O)c2)S(C)(=O)=O)cc1`, the max response is -1.08% (inactive).

Turning to `CCCc1nn(C)c2c(=O)[nH]c(-c3cc(S(N)(=O)=O)ccc3OCC)nc12`, the max response was -4.06% (inactive).

`CCOc1ccc2nc(NC(=O)c3cc([N+](=O)[O-])ccc3N3CCOCC3)sc2c1`: the max response is 11.9% (inactive).

With `Cc1cccc(C(=O)Nc2nnc(S(=O)(=O)N3CCCCCC3)s2)c1`, the max response was -1.9% (inactive).

Turning to `O=C(Nc1ccc2nccnc2c1)c1ccco1`, the max response was 36.2% (active).

Take `CN(C)S(=O)(=O)c1ccc(N2CCCC2)c(C(=O)Nc2cccc(F)c2)c1`: the max response was -3.38% (inactive).

Regarding `Cc1nc(N2CCN(c3ccccn3)CC2)c2c(C)c(C(=O)Nc3ccc(F)cc3)sc2n1`, the max response was 1.78% (inactive).

Regarding `O=C(Nc1ccccc1[N+](=O)[O-])C1C(c2ccccc2)=C1c1ccccc1`, the max response was -1.97% (inactive).

On to `O=C(O)CCC(=O)N(Cc1ccccc1)Cc1ccccc1`, for which the max response was -1.7% (inactive).

Take `COc1ccc(Cc2n[nH]c(=S)n2NC(=O)Nc2ccc(C)cc2)cc1`: the max response is 37.1% (active).

For the compound `CCCN1CCN(C(=O)CCCNC(=O)c2ccc(Cl)cc2)CC1`, the max response is -2.8% (inactive).

As for `CCn1c(=S)sc2c(=O)n(CC(=O)Nc3ccc(OC)cc3)c(C)nc21`, the max response was -0.488% (inactive).

As for `O=CN1CCN(C2CC(=O)N(c3ccc4c(c3)OCO4)C2=O)CC1` (centres undefined), the max response is 11.4% (inactive).

`CN1CCN(/N=C2/C(=O)Nc3ccc([N+](=O)[O-])cc32)CC1`: the max response was 9.26% (inactive).

As for `COc1ccc(NC(=O)c2cc(-c3ccc(C)cc3)on2)cc1`, the max response is 2.42% (inactive).

As for `CC(C)(C)NC(=O)NC(=O)COC(=O)C1c2ccccc2Oc2ccccc21`, the max response is 0.419% (inactive).

Take `COc1ccc(NC(=O)C(C)SCc2ccccc2)cc1` (centres undefined): the max response is 23% (inactive).

Turning to `O=C(O)c1c(NC(=O)N2CCCC2)sc2c1CCCC2`, the max response was 25.7% (active).

For the compound `COc1cc(C2C3=C(CCCC3=O)OC3=C2C(=O)CCC3)ccc1OCC(=O)Nc1ccccc1`, the max response is 4.65% (inactive).

As to `CCCCNC(=S)N/N=C1\CCCCc2ccccc21`, the max response is -5.15% (inactive).

Consider `CC1=C(/C=C/C(C)=C/C=C/C(C)=C/C=C/C=C(C)/C=C/C=C(C)/C=C/C(=O)[C@]2(C)C[C@@H](O)CC2(C)C)C(C)(C)C[C@H](O)C1`, for which the max response was 9.8% (inactive).

Turning to `CCS(=O)(=O)Nc1cccc(-c2cc(-c3ccccc3)c3cc(C)ccc3n2)c1`, the max response is -0.522% (inactive).

As to `O=c1c2c(-c3ccccc3)ccnc2[nH]n1-c1ccccc1`, the max response is 9.85% (inactive).

Consider `Cc1ccc(C(=O)NNC(=O)c2cccs2)cc1`, for which the max response is 33.4% (active).

In the case of `C=CCC(NCc1ccco1)c1ccc(OC)cc1` (centres undefined), the max response was 1.37% (inactive).

Regarding `CCOC(=O)C1=C(C)NC(=S)NC1c1cccs1` (centres undefined), the max response is -2.57% (inactive).

On to `C[C@H](NC(=O)NCCc1ccccc1)C(=O)O`, for which the max response was -6.82% (inactive).

In the case of `CCn1c(SCC(=O)NC2CCCC2)nnc1-c1ccoc1C`, the max response was -1.45% (inactive).

As for `COc1cc(CCC(=O)N2CCN(c3ccccc3Cl)CC2)cc(OC)c1OC`, the max response was -5.65% (inactive).

In the case of `COc1ccc(-c2cc(=O)c3c(O)cc(O[C@@H]4O[C@H](CO[C@@H]5O[C@@H](C)[C@H](O)[C@@H](O)[C@H]5O)[C@@H](O)[C@H](O)[C@H]4O)cc3o2)cc1O`, the max response is -0.55% (inactive).

As for `CCN(CC)CCNCC(=O)Nc1ccc(Oc2ccccc2)cc1`, the max response was -2.52% (inactive).

Turning to `COc1ccc(C)cc1Nc1nc(-c2c(C)[nH]c3ccccc23)cs1`, the max response is 11.4% (inactive).

Take `CC(C)NC(=O)COCc1cc(-c2ccc3c(c2)OCO3)on1`: the max response is 34.6% (active).

Consider `CSc1cccc(NC(=S)N(Cc2ccccc2)Cc2ccccn2)c1`, for which the max response is 7.83% (inactive).

Turning to `COc1ccc(Cc2nc(-c3ccccn3)no2)cc1OC`, the max response was 33% (active).

For the compound `Cc1ccc(NC(=O)CN2CCc3ccccc3C2)cc1`, the max response was 16.3% (active).

As to `COc1ccc(NS(=O)(=O)c2cc(C(=O)Nc3ccccc3C(=O)O)ccc2C)cc1`, the max response was 1.17% (inactive).

`Cc1cc(C)nc(N/N=C/c2ccncc2)n1`: the max response was 0.636% (inactive).

Take `COc1ccccc1/C=C1\SC(=O)N(CCC(=O)N(C)C2CCS(=O)(=O)C2)C1=O` (centres undefined): the max response was 7.79% (inactive).

In the case of `N#C/C(=C\c1ccc(N2CCOCC2)o1)C(=O)N1CCOCC1`, the max response is 1.71% (inactive).

As for `COc1ccc(S(=O)(=O)N2CCCC(C(=O)Nc3ccc(NC(=O)c4ccccn4)cc3)C2)cc1` (centres undefined), the max response was 40.2% (active).

`Cc1cccc(N(C)C(=O)c2cc3c(=O)[nH]c4ccc(C)cc4c3s2)c1`: the max response was -2.49% (inactive).

Regarding `NC(=O)c1ccsc1NC(=O)c1ccco1`, the max response was 12.2% (inactive).

Regarding `Cn1nc(-c2ccccc2)c(-c2nc(-c3ccc(Cl)cc3)no2)c1Cl`, the max response was 7.15% (inactive).

Turning to `CC(=O)Nc1ccc(NC(=O)CSc2nnnn2-c2ccccc2F)cc1`, the max response was 9.54% (inactive).

For the compound `Cc1nc(C)c(-c2csc(NCCc3ccccc3)n2)s1`, the max response was 13.4% (active).

As for `Cc1ccc(NC(=O)C(CC(=O)O)C2CCCO2)c(C)c1` (centres undefined), the max response is -2.11% (inactive).

With `CC(=O)Oc1ccc2c(=O)oc(-c3ccc([N+](=O)[O-])cc3)nc2c1`, the max response was 1.51% (inactive).

In the case of `CCOc1ccc(NC(=S)N2CCCCCC2)cc1`, the max response is 26.7% (inactive).

Consider `COc1ccc(/C=N/OCc2ccccc2C#N)c(OC)c1`, for which the max response was 38% (active).

As for `CN(C)[C@@H]1C(=O)C(C(N)=O)=C(O)[C@@]2(O)C(=O)C3=C(O)c4c(O)ccc(Cl)c4[C@@H](O)[C@H]3C[C@@H]12`, the max response is 3.73% (inactive).

As to `COC(=O)CSc1ncnc2c1cnn2-c1ccc(C)cc1C`, the max response was -8.2% (inactive).

With `CCCC(=O)n1nc(-c2ccccc2)nc1N`, the max response was -1.34% (inactive).

Regarding `N#Cc1c(Cl)nc(-c2cccnc2)nc1-c1ccccc1`, the max response was -2.59% (inactive).

Turning to `O=C(Nc1nnc(C2COc3ccccc3O2)o1)c1ccc(F)cc1` (centres undefined), the max response was 1.61% (inactive).

Turning to `CCc1cc2c(=O)c(-c3ccc(F)cc3)c(C(F)(F)F)oc2cc1OCC(=O)O`, the max response is -0.895% (inactive).

With `COc1ccc(-c2cn(-c3ccc(OC)cc3)c(=S)[nH]2)cc1`, the max response is 37.9% (active).

On to `CCOc1ccccc1NC(=O)Cn1nnc(C(=O)NCc2cccs2)c1N`, for which the max response is -7.84% (inactive).

Consider `CCCN(CCC)c1nc2c(C)cccn2c(=O)c1/C=C1/SC(=S)N(Cc2ccco2)C1=O`, for which the max response is 3.29% (inactive).

With `O=C(NCC1CCCO1)c1cc(-c2ccccc2)nc2ccccc12` (centres undefined), the max response is 9.86% (inactive).

`Cc1nc(N)sc1N=Nc1c(C)n(C)n(-c2ccccc2)c1=O`: the max response is -1.65% (inactive).

In the case of `O=C(CC1NCCNC1=O)Nc1cc(Cl)cc(Cl)c1` (centres undefined), the max response was -5.54% (inactive).

For the compound `O=C1COc2ccc(NC(=O)N3CCN(c4ccc(F)cc4)CC3)cc2N1`, the max response was -3.27% (inactive).

As for `COc1ccccc1C(=O)NC(CCSC)C(=O)NNC(=O)c1csc(N2CCOCC2)n1` (centres undefined), the max response was -1.29% (inactive).

`CC(=O)c1ccc(-c2nnc(CCC(=O)N(C)Cc3cnc4ccccn34)o2)s1`: the max response was 8.64% (inactive).

In the case of `Cc1ccc(S(=O)(=O)N2CCN(C)CC2)cc1`, the max response was 1.47% (inactive).

As to `CC1=C(C)C(=O)OC(C(C)C2CCC3C4CC=C5CC(OC6OC(COC7OC(CO)C(O)C(O)C7O)C(O)C(O)C6O)CC(O)C5(C)C4CCC23C)C1` (centres undefined), the max response was 7.38% (inactive).

In the case of `O=C(/C=C/c1ccco1)Nc1cccc(-c2nc3ccccc3[nH]2)c1`, the max response is 51.8% (active).

As to `CCc1nnc(NC(=O)/C=C/c2ccc(C)o2)s1`, the max response was 21.2% (active).

On to `CN(C)/C=C(/C(=O)c1ccc(F)cc1)S(=O)(=O)c1ccc(F)cc1`, for which the max response is 27.7% (active).

As for `CN(Cc1ccccn1)Cc1nc(-c2ccc(Cl)cc2)no1`, the max response is 20% (active).

In the case of `Cc1nn(Cc2ccc(Cl)cc2)c(Cl)c1/C=N/NC(=O)CNc1ccccc1F`, the max response was -0.244% (inactive).

Take `C/C(CC(=O)Nc1ccc(Cl)cc1)=N\NC(=O)C(=O)NCCO`: the max response is 7.42% (inactive).

Turning to `C/C(=N\NC(N)=S)c1cccnc1`, the max response is -2.63% (inactive).

In the case of `COc1ccccc1C(=O)OCC(=O)NCCNC(=O)COC(=O)c1ccccc1OC`, the max response was -1.55% (inactive).

On to `COc1ccc(C(=O)NC2CC2)cc1OC1CCN(Cc2ccc(SC)cc2)CC1`, for which the max response was 10.6% (inactive).

Take `O=C(c1ccc[nH]c1=S)N1CCN(S(=O)(=O)c2ccc(Br)cc2Cl)CC1`: the max response is -2.01% (inactive).

`COc1ccc(C(CNC(=O)c2cccnc2SC)N2CCOCC2)cc1` (centres undefined): the max response was -3.3% (inactive).

For the compound `CCCn1c(SCC(N)=O)nnc1C(C)C`, the max response is -4.34% (inactive).

As to `O=C(Nc1ccc(Br)cn1)c1ccc([N+](=O)[O-])o1`, the max response was 48.9% (active).

For `Oc1ccc(-c2cccc(-c3ccc(O)cc3)c2)cc1`, the max response was 29.3% (active).

Consider `COc1ccc(C(=O)/C=C/c2ccc(-c3ccccc3)cc2)cc1CSCC(=O)O`, for which the max response was 16.5% (inactive).

Take `COC(=O)c1ccc2ccccc2c1OC1OC(CO)C(O)C(O)C1NC(C)=O` (centres undefined): the max response was 0.801% (inactive).

Consider `CCc1ccc2oc(-c3ccc(N)cc3)nc2c1`, for which the max response was 38.2% (active).

As to `CCc1cccc(C)c1NS(=O)(=O)c1c(C)nc2sccn2c1=O`, the max response is -1.71% (inactive).

As to `CCCc1nnc(SCC(=O)Nc2ccc(C(=O)OCC)cc2)o1`, the max response was 3.14% (inactive).

In the case of `CCc1ccc2oc(=O)cc(CN3CCCCC3C)c2c1` (centres undefined), the max response is 10.3% (inactive).

In the case of `COc1cccc(/C=N/Nc2ncc(C(F)(F)F)cc2Cl)c1O`, the max response is 12.5% (inactive).

In the case of `CCOc1ccc(C(=O)Nc2c3c(nn2-c2ccccc2)CS(=O)(=O)C3)cc1`, the max response is -1.43% (inactive).

On to `O=C(CN(Cc1ccccc1)C(=O)CCC(=O)Nc1ccccn1)NCCc1ccccc1`, for which the max response was -3.42% (inactive).
